Measurements as given in PubChem BioAssay AID2685 (National Center for Advancing Translational Sciences (NCATS), 2010).
Out of some 320,000 compounds screened, about 2,100 (0.66%) were called active. Another 53% or so got no clear call; they are omitted. This is one part of a sample in which actives are shown more often than they occur. Calls follow the shape of the dose curve; as a rule, active = well fitted inhibition curve with a large enough effect in the signal ratio, with a control signal flat (not every such curve was filed as active); inconclusive = small, poorly fitted or top-dose-only effect, or effect the other way, or a change in a side signal; inactive = flat fitted curve, though single readings scatter; the % refers to the signal ratio.

Assay: qHTS Assay for Lipid Storage Modulators in Drosophila S3 Cells;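 as to cell number change: cells counted by Cell Tracker Red CMTPX staining in the red channel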; as to lipid storage change, negative = inhibition: % is scaled to controls: 0 for no effect and ±100 for the full control effect
Details: BODIPY lipid droplet fluorescence, 18-24 h, cells fed with added oleic acid; cell number change: measured here: cell count max response; series mostly up to 46.1 µM; lipid storage change, negative = inhibition: at the top concentration
In short: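 Drosophila S3 cells got compounds at several concentrations plus oleic acid (400 uM solution). Laser-scanning cytometry with 488 nm excitation read lipid droplets at 500-530 nm and cells at 575-640 nm. Percent activity was relative to 20 uM Triacsin C.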
Potency is read from the fitted curve at half-maximal effect.

| Structure (SMILES) | lipid storage change, negative = inhibition | cell number change | outcome | Potency |
| --- | --- | --- | --- | --- |
| COc1cc2c(cc1OC)CN(c1ccc(-c3ccccc3OC)nn1)CC2 | -6.67% (inactive) | -18% |  |  |
| Cn1cc(CN2CCC(CO)CC2)c(-c2ccc(Oc3ccccc3)cc2)n1 | 15.5% (inactive) | -5.37% |  |  |
| COc1cc(NC(=O)c2ccccc2)ccc1NC(=O)c1cc2ccccc2o1 | -2.66% (inactive) | -16.3% |  |  |
| COc1ccc(C2CC(c3ccc(Br)cc3)=NN2C(=O)CSC2=NCCS2)cc1 (stereo unspecified) | 2.73% (inactive) | -2.75% |  |  |
| Cc1c2cnn(CC(=O)NCc3ccccn3)c(=O)c2c(C)n1Cc1ccccc1 |  | -4.61% | inactive |  |
| CC(=O)Nc1ccc(NC(=O)Cn2c(=O)n(-c3ccc(C)cc3)c(=O)c3oc4ccccc4c32)cc1 | -4.89% (inactive) | -4.98% |  |  |
| COC(=O)CNC(=O)C12CC3(C)CC(C)(CC(C)(C3)C1)C2 | -1.63% (inactive) | -2.27% |  |  |
| COC(=O)c1cccc(NC(=S)N2CCN(c3ccccc3F)CC2)c1 | 17.2% (inactive) | 12.8% |  |  |
| COc1nc(N2CCCC2)nc(-n2nnc(C(C)=O)c2C)n1 | 5.12% (inactive) | 9.7% |  |  |
| Cc1ccccc1N1C(=O)C(Oc2ccc(Cl)cc2)C1CNCCCOC(C)C (stereo unspecified) |  | -13.5% |  | 23.1 µM (active) |
| CCN1c2ccccc2S(=O)(=O)c2ccccc21 |  | -15.5% |  | 1.84 µM (active) |
| COc1cccc(NC(=O)c2sc3nc4n(c(=O)c3c2C)CCC4)c1 |  | -27.4% |  | 4.11 µM (active) |
| COc1cc(OC)cc(C(=O)NCc2ccc3[nH]c(C)cc3c2)c1 | -15.4% (inactive) | -3.37% |  |  |
| COc1ccc(/C=C/c2cc(C(F)(F)F)[nH]c(=O)n2)cc1OC | -12.5% (inactive) | 7.45% |  |  |
| COc1ccc(-c2nnnn2C)cc1S(=O)(=O)NCc1ccccc1 |  | -12.1% | inactive |  |
| O=C(O)COc1c(-c2ccc(Cl)cc2)oc2ccccc2c1=O | -2.1% (inactive) | 7.07% |  |  |
| O=C(Nc1ccc(N2CCN(C(=O)c3ccco3)CC2)cc1)c1ccco1 | 0.808% (inactive) | 25.3% |  |  |
| O=C(COC(=O)c1ccc(Cl)cc1[N+](=O)[O-])NC(=O)c1ccccc1 |  | -11.4% | inactive |  |
| CCCn1c(C(O)c2ccc(OC)cc2)nc2ccccc21 (stereo unspecified) | 0.274% (inactive) | 0.04% |  |  |
| COCCCNC(=O)CN(c1cccc(Cl)c1)S(C)(=O)=O | 4.41% (inactive) | -7.55% |  |  |
| COCCn1c(-c2ccccc2)nc(=S)c2c1CC(C)(C)OC2 |  |  | inactive |  |
| COC(=O)c1c(NC(=O)CN2C(=O)NC3(CCCCC3C)C2=O)sc2c1CCC2 (stereo unspecified) |  | 2.22% |  | 1.84 µM (active) |
| C[C@H](NC(=O)c1nc[nH]c1C(=O)NCc1ccccc1)C(=O)OC(C)(C)C | -10.5% (inactive) | -10.1% |  |  |

| Structure (SMILES) | lipid storage change, negative = inhibition | cell number change | outcome | Potency |
| --- | --- | --- | --- | --- |
| COc1cccc(CNC(=O)CCn2c(=O)c3cccn3c3cccnc32)c1 | -26% (inactive) | 1.83% |  |  |
| COCCOCC(=O)Nc1ccc(S(=O)(=O)Nc2cc(C)nc(C)n2)cc1 | -12.7% (inactive) | 21.3% |  |  |
| Cc1ccc(NC(=O)c2ccco2)c(NC(=O)c2ccccc2)c1 |  | 11.5% | inactive |  |
| O=C(Cn1nc(Cc2cccnc2)c2ccccc2c1=O)Nc1cccnc1Cl |  | 1.33% | inactive |  |
| Cc1ccc(C(=O)NNC(=O)c2ccc(S(=O)(=O)N3CCOCC3)cc2)cc1 | -19.9% (inactive) | 13.5% |  |  |
| O=C(CCN1C(=O)/C(=C/c2ccccc2Cl)SC1=S)Nc1ccccn1 |  | -0.66% |  | 20.6 µM (active) |
| CCOC(=O)C1(Cc2cccc(OC)c2)CCN(Cc2cc(OC)ccc2OC)CC1 | -8.02% (inactive) | -22.3% |  |  |
| COc1cc(S(=O)(=O)NCc2ccccc2)ccc1F | -1.58% (inactive) | 6.61% |  |  |
| O=C(c1c[nH]c(C(=O)C(Cl)(Cl)Cl)c1)c1ccccc1Br | -13.6% (inactive) | 7.04% |  |  |
| C#CCOc1ccc(C2C3=C(CC(C)(C)CC3=O)N(CC(=O)O)C3=C2C(=O)CC(C)(C)C3)cc1OC |  | -7.42% |  | 10.3 µM (active) |
| COC(=O)C1CSc2[nH]c(=O)sc2C1c1ccc(OC)c(OC)c1 (stereo unspecified) | -1.45% (inactive) | -7% |  |  |
| COc1ccc(-c2nc(SC(C)C(=O)NC3CC3)n[nH]2)cc1 (stereo unspecified) |  | -10% |  | 1.84 µM (active) |
| CCOc1cc(S(=O)(=O)NCc2ccccc2)ccc1Br | 13.7% (inactive) | -16.8% |  |  |
| O=C(c1ccccc1)N(Cc1ccc(F)cc1)Cc1nc2ccccc2c(=O)[nH]1 | 4.2% (inactive) | -10.1% |  |  |
| Cc1nc2ccccc2c(=O)n1/N=C/c1ccccc1O |  | 14.5% | inactive |  |
| CCc1nnc(NC(=O)C2CCN(S(=O)(=O)Cc3ccccc3)CC2)s1 | -3.51% (inactive) | -9.95% |  |  |
| O=C(O)c1cccc(-c2ccc(/C=C3/SC(=Nc4ccccc4)N(Cc4cccnc4)C3=O)o2)c1 | 6.57% (inactive) | -5.87% |  |  |
| COc1ccc(N2CCN(CC(O)COc3cc(C)ccc3C)CC2)cc1 (stereo unspecified) |  | -17% | inactive |  |
| CCOc1ccccc1NC(=S)NC1CC2CCC1C2 (stereo unspecified) |  | 6.16% | inactive |  |
| COc1ccc2c(C)cc(N3CCCCCC3)nc2c1 | 28.5% (inactive) | 23.5% |  |  |
| COc1ccc2nc(NC(=O)CCNC(=O)c3ccco3)sc2c1 |  | 15.7% |  | 8.2 µM (active) |
| O=C(Nc1ccc(COc2ccccc2)cc1)c1cccc([N+](=O)[O-])c1 | -6.34% (inactive) | -16.9% |  |  |
| CCN(CC)CCCN(C(=O)Cn1nnc(-c2ccc(OC)c(OC)c2)n1)C(C(=O)NC(C)(C)C)c1ccc(F)cc1 (stereo unspecified) | -9.11% (inactive) | -0.835% |  |  |
